Source: PubChem (several laboratories)
Beta cell apopt = inhibitors of cytokine-induced beta cell apoptosis, primary screen, luminescence. AID 435005, 2010. INS-1E cytokine-induced death, ATP luminescence, 48 h; percent of positive-control rescue, neutral wells zero. protection from apoptosis, % (no concentration beside the values). 300,000 tested, 0.8% active;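 active = Every replicate reaches about 75%, or at least half do and their mean reaches it too, limit read from the data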;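 also: 0% = cytokine-treated negative control wells and 100% = positive control rescue; higher means more ATP so stronger rescue from cytokine killing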
Gli-Sufu antag = Gli-Sufu pathway antagonists, primary screen, luciferase luminescence, Sufu-KO-LIGHT cells, uHTS; 340,000 tested, 0.74% active; inhibition, % at 5 µM; Sufu-KO-LIGHT fibroblasts, Gli luciferase reporter luminescence;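 active = inhibition above about 55%, limit read from the data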;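 also: 0% = DMSO-treated cells and 100% = wells with medium but no cells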
Jurkat NFkB inh = inhibitors of induced NF-kB luciferase reporter, primary screen, TCR NF-kB activation inhibitor project, cell-based, luminescence, uHTS. Jurkat, PMA/ionomycin-induced NF-kB luciferase reporter. 330,000 tested, 0.53% active. inhibition, % at 4 µM; in the data active = inhibition above about 50%
697 NFkB inh = inhibitors of PMA/ionomycin-induced NF-kB reporter, 697 cells, primary screen, B-cell NF-kB inhibitor project, cell-based, luminescence, uHTS. AID 435022, 2010. inhibition, % at 4 µM. 330,000 tested, 0.33% active. 697 B-cell NF-kB luciferase reporter, 16 h; in the data active = inhibition above about 35%
Mdm2 MdmX PPI = inhibitors of human Mdm2-MdmX association, primary screen, cell-based, luminescence, split luciferase, SaOS-2, uHTS; SaOS-2 split-luciferase Mdm2/MdmX complementation; AID 485346, 2010; Protein Mdm4 (Homo sapiens) + E3 ubiquitin-protein ligase Mdm2 (Homo sapiens), …; inhibition, % at 8 µM; 330,000 tested, 3% active;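 active = inhibition of at least 50% at 8 µM in the primary screen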
Target sequence (O15151 whole entry, looked up): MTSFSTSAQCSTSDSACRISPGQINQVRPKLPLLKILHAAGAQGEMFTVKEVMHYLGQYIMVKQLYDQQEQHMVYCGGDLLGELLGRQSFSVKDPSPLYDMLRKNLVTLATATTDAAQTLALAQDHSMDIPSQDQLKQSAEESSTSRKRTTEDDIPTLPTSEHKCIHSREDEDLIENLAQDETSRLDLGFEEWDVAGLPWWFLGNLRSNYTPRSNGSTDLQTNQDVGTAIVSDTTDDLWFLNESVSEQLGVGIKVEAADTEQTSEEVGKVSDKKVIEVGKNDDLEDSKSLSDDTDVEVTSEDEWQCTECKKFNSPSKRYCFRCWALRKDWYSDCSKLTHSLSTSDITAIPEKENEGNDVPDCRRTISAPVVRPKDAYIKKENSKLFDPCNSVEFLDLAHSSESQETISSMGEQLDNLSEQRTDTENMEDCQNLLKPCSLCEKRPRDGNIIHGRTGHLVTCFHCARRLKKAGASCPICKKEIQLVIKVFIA
Target sequence (Q00987 whole entry, looked up): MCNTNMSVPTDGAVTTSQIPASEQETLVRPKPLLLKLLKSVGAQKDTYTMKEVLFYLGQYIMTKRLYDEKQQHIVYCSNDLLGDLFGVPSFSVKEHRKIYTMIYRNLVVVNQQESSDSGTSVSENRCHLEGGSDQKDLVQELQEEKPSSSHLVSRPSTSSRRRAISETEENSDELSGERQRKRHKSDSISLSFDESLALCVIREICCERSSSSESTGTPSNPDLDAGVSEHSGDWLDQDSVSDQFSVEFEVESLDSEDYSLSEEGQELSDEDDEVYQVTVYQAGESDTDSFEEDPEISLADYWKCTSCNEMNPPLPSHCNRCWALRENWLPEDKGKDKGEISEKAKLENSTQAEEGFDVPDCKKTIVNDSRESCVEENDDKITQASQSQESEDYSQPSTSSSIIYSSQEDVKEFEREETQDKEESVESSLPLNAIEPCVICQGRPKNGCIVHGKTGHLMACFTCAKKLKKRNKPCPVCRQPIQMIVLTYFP
Mdm2-MdmX conf = Mdm2-MdmX complex disruptors, retested hits, confirmation, luminescence, single concentration; 10,000 tested, 55% active; shares compounds with Mdm2 MdmX PPI; Mdm2-MdmX binding, luminescent assay; inhibition, % at 8 µM; in the data active = inhibition above about 40%
FLuc counter = full-length luciferase signal inhibition, confirmation, counter-screen for Mdm2/MdmX interaction inhibitor project, cell-based, single concentration, SaOS-2; AID 504607, 2011; inhibition, % at 8 µM; SaOS-2 full-length luciferase counterscreen, luminescence; shares compounds with Mdm2 MdmX PPI; 6,200 tested, 77% active;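 active = mean inhibition at 8 µM reaching about 37%, which flags the compound as non-specific, limit read from the data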;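 also: p53-null SaOS-2 cells with luciferase driven by a doxycycline-inducible promoter; compound on cells about two nights before reading with doxycycline added after day one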
* marks the source's active call; other numbers are inactive results; nt = no result shown. Shown are actives, neighbours in structure and some others; about 4% of the full set was active somewhere.

SMILES | Beta cell apopt | Gli-Sufu antag | Jurkat NFkB inh | 697 NFkB inh | Mdm2 MdmX PPI | Mdm2-MdmX conf | FLuc counter
C=CCNc1nc(N)c(C(=C(C#N)C#N)c2ccc(Br)cc2)s1 | 15.9 | -1.8 | -3.7 | -9.1 | 50.5* | 41.9* | 87.8*
CCOC(=O)c1c(-c2ccc(F)cc2)csc1NC(=O)c1c(-c2ccccc2)noc1C | 4.9 | 11.2 | -10.7 | -133.6 | 84.7* | 50.0* | 48.2*
O=C(Nc1ccc(N2CCN(c3ncccc3C(F)(F)F)CC2)nc1)c1cccs1 | 16.9 | 15.5 | -6.3 | -35.4 | 65.0* | 34.6 | nt
COC(=O)c1c(NC(=O)COc2ccc(Cl)cc2)sc2c1CC(C)(C)NC2(C)C | 102.3* | 22.8 | 27.8 | -1.0 | 94.9* | 98.8* | -0.4
COc1ccc(-c2coc(CCC(=O)N3CCN(c4cc(C)ccc4C)CC3)n2)cc1 | nt | 1.0 | nt | 1.3 | -10.2 | nt | nt
COc1cccc(CN2CC(C(=O)N3CCCCCC3)CCC2=O)c1 (centres undefined) | nt | -9.8 | 0.0 | -29.3 | -5.2 | nt | nt
CCCN(CC(=O)Nc1cc(C)on1)CC(=O)Nc1ccccc1C | 2.0 | 2.7 | -20.1 | 17.3 | -20.4 | nt | nt
COc1ccccc1NC(=O)CCN1C(=O)/C(=C/c2cc(OC)c(OC)c(OC)c2)SC1=S | nt | 7.7 | 16.1 | 7.9 | 29.6 | nt | nt
COc1ccc(OC)c(NC(=O)CCC(=O)Oc2ccc(C)cc2)c1 | -0.6 | -1.8 | 23.7 | -0.2 | 20.2 | nt | nt
O=C(N/N=C(\Cc1ncc[nH]1)c1ccccc1)c1ccccc1 | 46.0 | nt | 10.8 | 17.9 | 76.1* | 52.6* | 24.8
O=c1c2ccccc2nc2ccc(NCc3cccs3)nn12 | -2.5 | -61.1 | -70.9 | -62.7 | -58.8 | nt | nt
Cc1sc2ncnc(N3CCC(C(=O)Nc4ccc(S(N)(=O)=O)cc4)CC3)c2c1C | -8.3 | -7.8 | 11.0 | -8.5 | 61.2* | 42.5* | 71.8*
OC(CN1CCCCC1)CN(c1ccccc1)c1ccccc1 (centres undefined) | 2.0 | 12.8 | -7.1 | -11.7 | 17.3 | nt | nt
COc1ccc(NC(=O)CCl)cn1 | 5.2 | nt | -4.9 | 4.9 | -15.0 | nt | nt
O=C(Nc1nc(-c2ccccn2)cs1)c1cc(S(=O)(=O)N2CCOCC2)ccc1F | nt | -7.0 | -15.0 | -3.6 | 53.3* | 28.6 | nt
CCN1CCN(CCCNC(=O)c2ccc3c(c2)NC(=O)c2ccccc2S3)CC1 | -6.3 | 0.0 | 3.0 | 5.0 | -0.7 | nt | nt
COc1ccc(C2CC(O)(c3ccccc3)Oc3c(C)ccc(C)c32)cc1 (centres undefined) | -4.9 | -13.1 | -6.3 | -11.6 | 50.8* | 24.8 | nt
O=C(CN1C(=O)NC2(CCCCCC2)C1=O)c1ccc(F)cc1 | -3.0 | -12.0 | 2.4 | 7.7 | 10.8 | nt | nt
CCc1nn2c(=O)c(S(=O)(=O)Nc3ccc(Cl)cc3)c(C)nc2s1 | -10.1 | 5.1 | 3.6 | 6.4 | 15.6 | nt | nt
Cc1ccc2nc(N(CCCN(C)C)C(=O)c3cc(-c4cccs4)nc4ccccc34)sc2c1 | 21.1 | 35.6 | 1.7 | 15.2 | 95.7* | 46.1* | 37.3*
Cc1ccccc1C(=O)O/N=C(\N)Cc1cccs1 | nt | -21.6 | -21.5 | -62.5 | 100.3* | 91.6* | 114.5*
CC(C)OCCCN(C)C1CCN(S(=O)(=O)c2ccc(-c3cc(C(F)(F)F)no3)s2)CC1 | 10.3 | 43.4 | 11.5 | -9.4 | 50.4* | 30.2 | nt
O=C(CCN1C(=O)C2CCCCC2C1=O)Nc1nc2c(F)cc(F)cc2s1 (centres undefined) | -2.5 | -38.4 | -46.0 | -75.3 | -83.4 | nt | nt
Cn1ccnc1Sc1cc(Cl)ccc1[N+](=O)[O-] | -7.9 | -1.4 | 7.5 | -12.8 | -34.9 | nt | nt
CCOC(=O)CSC1=NC(=O)/C(=C/c2ccc(OC)cc2)S1 | -19.3 | -10.7 | -13.2 | -24.6 | 76.3* | 53.4* | 32.1
SMILES | Beta cell apopt | Gli-Sufu antag | Jurkat NFkB inh | 697 NFkB inh | Mdm2 MdmX PPI | Mdm2-MdmX conf | FLuc counter
Cc1nnc(NC(=O)c2cccc(S(=O)(=O)N3CCN(C)CC3)c2)s1 | -3.9 | -4.3 | -2.1 | 12.4 | 7.1 | nt | nt
Cc1cccn2c(=O)c3cc(C(=O)N4c5ccccc5CC4C)n(C)c3nc12 (centres undefined) | -2.1 | 12.3 | 43.6 | -32.5 | 21.8 | nt | nt
O=S1(=O)N[C@H](c2ccccc2)C[C@H](c2ccc(C(F)(F)F)cc2)O1 | 2.3 | 8.0 | -5.9 | 2.0 | -11.8 | nt | nt
COc1cc2ccccc2cc1C(=O)N(CCN(C)C)c1nc2c(C)cccc2s1 | 5.6 | 24.1 | 14.5 | 9.7 | 38.3 | nt | nt
CCN(C(=O)CN1C(=O)NC2(CCCc3ccccc32)C1=O)c1ccc(F)cc1 (centres undefined) | 0.7 | -3.2 | -15.6 | 20.3 | -20.3 | nt | nt
CC(C)C(CCNC1CCN(C)CC1)c1ccc(Cl)cc1 (centres undefined) | nt | 9.3 | 43.4 | 21.9 | 76.5* | 55.8* | 54.2*
O=C(CCN1CCN(c2ccccc2)CC1)N/N=C/c1ccccc1O | 30.1 | 4.6 | 13.3 | -0.8 | 59.6* | 56.1* | 56.5*
CC1CCCC(C)N1CC(O)COC1CCC(C(C)(C)C)CC1 (centres undefined) | -8.2 | nt | 8.3 | -21.7 | 40.1 | nt | nt
O=C(Nc1nc2ccc(Cl)cc2s1)c1ccc(N2CCCCC2)c([N+](=O)[O-])c1 | 18.5 | -3.1 | -6.6 | 8.0 | 60.8* | 42.4* | 53.7*
COc1ccc(NC(=O)C(Cl)=C(Cl)Cl)cn1 | nt | 6.5 | 25.6 | 24.8 | 4.7 | nt | nt
O=C(Nc1ccc2snnc2c1)Nc1cccc2ccccc12 | 40.8 | -3.1 | -18.3 | 18.3 | 67.0* | 20.2 | nt
O=C1NC(=Nc2cccnc2)S/C1=C/c1ccc(F)cc1 | -0.7 | 5.1 | 6.6 | 2.3 | 51.5* | 19.5 | nt
